BAZ2B block: blocks human BAZ2B. Potency, µM (series often up to 114 µM), for the others: top-dose activity change, negative = inhibition, actives largely listed as inhibitors. AID 504333. Q9UIF8. 360,000 compounds, 4.4% hits. AlphaScreen BAZ2B-H3K14Ac peptide displacement; note: % is set by controls: 0 for no effect and ±100 for the full control effect; nearly all actives have a fitted effect of over 60% in size
Target sequence (Q9UIF8 whole entry, looked up): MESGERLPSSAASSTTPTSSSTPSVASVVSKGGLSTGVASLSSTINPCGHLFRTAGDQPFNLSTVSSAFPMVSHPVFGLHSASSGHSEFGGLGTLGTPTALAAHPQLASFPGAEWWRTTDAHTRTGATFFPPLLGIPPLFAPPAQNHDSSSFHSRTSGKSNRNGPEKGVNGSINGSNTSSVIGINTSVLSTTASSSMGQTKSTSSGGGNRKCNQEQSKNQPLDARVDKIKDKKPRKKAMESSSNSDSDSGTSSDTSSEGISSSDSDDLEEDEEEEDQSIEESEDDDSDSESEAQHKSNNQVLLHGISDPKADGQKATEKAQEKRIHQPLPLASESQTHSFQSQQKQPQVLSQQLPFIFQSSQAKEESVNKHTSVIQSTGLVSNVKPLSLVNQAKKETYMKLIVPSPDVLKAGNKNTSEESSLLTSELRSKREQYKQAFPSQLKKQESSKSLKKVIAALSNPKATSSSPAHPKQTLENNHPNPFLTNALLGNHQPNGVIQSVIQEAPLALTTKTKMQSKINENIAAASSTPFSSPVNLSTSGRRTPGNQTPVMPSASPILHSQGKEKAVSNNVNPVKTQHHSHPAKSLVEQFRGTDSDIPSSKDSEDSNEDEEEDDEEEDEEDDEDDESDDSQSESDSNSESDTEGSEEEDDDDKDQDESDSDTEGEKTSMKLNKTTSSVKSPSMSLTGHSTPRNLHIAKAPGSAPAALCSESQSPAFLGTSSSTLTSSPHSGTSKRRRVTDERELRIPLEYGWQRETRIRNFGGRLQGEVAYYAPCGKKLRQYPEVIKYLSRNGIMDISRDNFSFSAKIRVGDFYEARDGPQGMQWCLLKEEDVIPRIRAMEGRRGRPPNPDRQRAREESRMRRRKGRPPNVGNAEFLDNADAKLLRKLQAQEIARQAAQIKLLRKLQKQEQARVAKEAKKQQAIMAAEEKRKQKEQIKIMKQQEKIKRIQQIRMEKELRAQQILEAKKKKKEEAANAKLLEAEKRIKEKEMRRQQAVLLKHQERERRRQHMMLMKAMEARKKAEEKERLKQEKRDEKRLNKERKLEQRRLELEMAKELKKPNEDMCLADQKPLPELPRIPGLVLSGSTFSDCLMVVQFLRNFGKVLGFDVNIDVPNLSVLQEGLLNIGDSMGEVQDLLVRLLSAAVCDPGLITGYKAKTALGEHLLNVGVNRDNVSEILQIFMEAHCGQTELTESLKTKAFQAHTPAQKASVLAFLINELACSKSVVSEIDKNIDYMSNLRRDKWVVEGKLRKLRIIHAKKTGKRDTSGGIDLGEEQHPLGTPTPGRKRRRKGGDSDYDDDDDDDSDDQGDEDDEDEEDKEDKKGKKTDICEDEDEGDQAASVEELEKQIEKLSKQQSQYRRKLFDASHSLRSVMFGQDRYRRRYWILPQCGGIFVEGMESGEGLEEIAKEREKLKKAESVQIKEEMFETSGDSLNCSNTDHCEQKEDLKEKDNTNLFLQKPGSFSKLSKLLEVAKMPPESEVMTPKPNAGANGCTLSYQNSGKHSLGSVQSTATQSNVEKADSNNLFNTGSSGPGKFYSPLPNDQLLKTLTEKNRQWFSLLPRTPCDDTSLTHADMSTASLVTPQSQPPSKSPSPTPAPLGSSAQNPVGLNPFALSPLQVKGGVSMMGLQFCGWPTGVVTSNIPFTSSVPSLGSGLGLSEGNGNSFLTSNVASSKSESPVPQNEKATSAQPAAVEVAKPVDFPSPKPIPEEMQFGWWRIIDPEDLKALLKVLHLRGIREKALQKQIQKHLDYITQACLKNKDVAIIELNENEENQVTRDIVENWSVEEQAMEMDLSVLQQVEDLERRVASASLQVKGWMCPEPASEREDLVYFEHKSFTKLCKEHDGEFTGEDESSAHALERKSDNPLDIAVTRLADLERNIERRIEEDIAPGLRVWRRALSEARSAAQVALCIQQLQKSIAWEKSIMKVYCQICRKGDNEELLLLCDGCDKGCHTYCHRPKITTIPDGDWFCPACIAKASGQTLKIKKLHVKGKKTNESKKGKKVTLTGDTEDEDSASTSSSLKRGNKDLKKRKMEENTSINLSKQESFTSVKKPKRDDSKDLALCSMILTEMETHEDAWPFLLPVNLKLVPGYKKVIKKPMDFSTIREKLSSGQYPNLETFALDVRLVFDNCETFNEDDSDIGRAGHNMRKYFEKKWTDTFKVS
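Inhibition is scored as reduced AlphaScreen emission. The BAZ2B/b-H3(5-23)K14Ac complex (50 nM each) in PBS pH 7.4, 0.01% Tween-20 meets compound (up to 110 uM) for 30 min at RT before bead addition.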
HP1b binding inh: blocks HP1-beta chromodomain binding to methylated histone tails | 390,000 compounds, 0.56% hits | P83916 | AID 540317 | Potency, µM (highest dose often 114 µM), inactives show top-dose activity change, negative = inhibition, most hits filed as inhibitors | AlphaScreen HP1-beta / biotin-H3K9me3 peptide binding; note: nearly all actives have a fitted effect of over 70% in size
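HP1-beta protein (50 nM final) preincubated 30 min at room temperature with biotinylated H3(1-18)K9me3 peptide (50 nM) in PBS pH 7.4, 0.01% Tween-20, then compound added for 30 min. AlphaScreen streptavidin donor/nickel chelate acceptor beads (10 ug/mL final), 30 min dark, luminescence read.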
JMJD2A Tudor: inhibitors of human JMJD2A Tudor domain; AlphaScreen JMJD2A-Tudor / H3K4me3 peptide binding; Potency, µM (doses to about 114 µM), inactives show top-dose activity change, negative = inhibition, actives largely listed as inhibitors; O75164; 390,000 compounds, 4.4% hits; note: % is set by controls: 0 for no effect and ±100 for the full control effect; nearly all actives have a fitted effect of over 50% in size
Sfp PPTase inh: Sfp phosphopantetheinyl transferase inhibition | 310,000 compounds, 3.5% hits | Q9F4F7 | Biochemical Sfp PPTase activity, qHTS | AID 1490 | Potency, µM, inactives show largest response in the series, negative = inhibition, usual class: inhibitors;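 note: the enzyme is Sfp with the accession as filed and its product quenches rhodamine fluorescence; 0% = enzyme reaction without inhibitor and -100% = no enzyme wells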
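With Hepes-Na pH 7.6 buffer containing 10 mM MgCl2, Sfp (15 nM) modified BHQ-2-YbbR (12.5 uM) using rhodamine-CoA (5 uM). Two reads 30 minutes apart at 525/598 nm yielded each well's rate.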
G9a inh: blocks human histone lysine methyltransferase G9a. Potency, µM (top dose mostly 102 µM), for the others: at the top dose activity, negative = inhibition, usual class: inhibitors. 350,000 compounds, 8.8% hits. G9a H3K9 monomethylation, AlphaScreen, 2 h. Q96KQ7; note: % is set by controls: 0 for no effect and ±100 for the full control effect; nearly all actives have a fitted effect of over 75% in size
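Chemiluminescent proximity detection of H3K9 monomethylation, read after 10 min bead incubation in the dark. Reaction: 20 nM G9a, 500 nM biotin-H3K9 peptide, 20 uM SAM cofactor, 2 h, room temperature, following 15 min enzyme-compound preincubation.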
Starred values were filed as active, the others as inactive; ? = inconclusive; nt = no result shown; ! = not active in a repeat; [ ] = remark or other dose. In the library only some 12% were active in any assay of this set; here they are far more common. Calls come from the whole dose curve; as a rule, active = well fitted curve in the direction sought with a large enough effect; inconclusive = small, poorly fitted or top-dose-only effect, or another doubt; inactive = no such curve, though single readings can be large; an effect the other way counts as inactive or inconclusive. Potency is the fitted concentration of half-maximal effect.

SMILES	BAZ2B block	HP1b binding inh	JMJD2A Tudor	Sfp PPTase inh	G9a inh
Cc1ccc(Nc2nc(NCc3ccco3)c3ccccc3n2)cc1	-37%	0%	?	10µM*	?
CSc1ccccc1NC(=O)CN(C)Cc1ccc(Br)cc1	79%	120%	78%	-12%	135%
COc1ccc(-c2c[n+](CC(=O)c3ccccc3)c3n2CCCCC3)cc1	0%	21%	-19%	-1%	14%[12.7 µM]
Cc1cccc(-n2c(CCn3nc(C)c([N+](=O)[O-])c3C)n[nH]c2=S)c1	-2%	24%	20µM*	-3%	0.45µM*
CC1=C(C(N)=O)C(c2ccc(C(C)C)cc2)n2nc(SCc3ccccc3)nc2N1 (stereo not given)	-11%	33%	-5%	nt	-2%[59 µM]
Cc1ccc(S(=O)(=O)N2CCOCC(=O)NCCOCCNC(=O)COCC2)cc1	12%	21%	10%	1%	23%[59 µM]
Cc1sc2ncnc(NCCN3CCOCC3)c2c1C	50µM*	-50%	1.6µM*	-24%	8.9µM*
COc1ccc(-n2c(=O)c3c(c4cc(OC)ccc4n3C)n(CC(=O)NCC3CCCO3)c2=O)cc1 (stereo not given)	-4%	6%	-15%	nt	-5%[59 µM]
O=C(C#Cc1ccccc1)c1ccco1	2%	54%	-5%	?	40µM*
N[C@@]1(C(=O)O)CO[C@H]2[C@H](C(=O)O)[C@H]21	nt	nt	nt	-8%	22%[59 µM]
O=C(O)CN1C(=O)/C(=C\c2cc(Br)ccc2OCc2ccc([N+](=O)[O-])cc2)SC1=S	45µM*	-38%	56µM*	?	20µM*
CC[C@@H](C)CN1C(=O)N[C@@H](c2ccccc2)C(C(=O)OC)=C1C	nt	nt	nt	-1%	nt
COc1ccc(-c2cc3ccc(OCC(C)=O)cc3oc2=O)cc1OC	-14%	25%	3%	18%	6%
COc1ccc(-c2cc(OC(=O)c3cccc(Cl)c3)c3c(C)oc(C)c3c(=O)c2)cc1OC	50µM*	-17%	?	nt	?
CCOC(=O)c1cnc2ccc(C)cc2c1Nc1ccc(N(CC)CC)cc1	3.5µM*	10µM*	13µM*	nt	4.5µM*
Cc1cc(C)n(-c2nc3sc4c(c3c(=O)[nH]2)CCCC4)n1	7%	nt	nt	26%	36%[59 µM]
Cc1cc(NC(=O)CCCC(=O)NCc2ccccc2)no1	-22%	10%	-1%	4%	-5%
CCOc1ccc(N(CC(=O)Nc2cccnc2)S(C)(=O)=O)cc1	-16%	38%	-14%	28%	nt
CCCNc1nc2ccccc2c(=O)[nH]1	4%	2%	-2%	18%	8%
CCN(CC)c1ccc(/C=N/N2CCOCC2)cc1	?	?	?	0%	11µM*
CC1(C)SC2C(N3C(=O)C(c4ccccc4)NC3(C)C)C(=O)N2C1C(=O)O (stereo not given)	nt	nt	nt	?	6%[2.33 µM]
CC1CCN(S(=O)(=O)c2ccc3c(c2)N(CC(=O)Nc2ccc(F)c(Cl)c2)C(=O)CO3)CC1	1%	56%	0%	nt	6%[59 µM]
CN(C)c1ccc(C=Nc2ccc(N(C)C)cc2)cc1	20µM*	50µM*	56µM*	22µM*	?
CCn1cc(C(=O)N2CCCC(N3CCN(c4ccccc4C)CC3)C2)cn1 (stereo not given)	-25%	-4%	-22%	9%	-8%
Cc1cccc(C)c1NC(=O)c1ccc2nc(CCc3ccccc3)oc2c1	-2%	12%[57 µM]	-13%	nt	1%[59 µM]
SMILES	BAZ2B block	HP1b binding inh	JMJD2A Tudor	Sfp PPTase inh	G9a inh
O=C(Nc1ccc(F)cc1)c1ccc2c(c1)S(=O)(=O)N=C1CCCCCN12	8%	39%	4%	nt	4%[12.7 µM]
CCCSCCCNC(=O)c1ccc(Cn2c(=O)c3cccn3c3cccnc32)cc1	2%	39%	10%	nt	10%[59 µM]
c1ccc(Nc2nc(CSc3ncn[nH]3)cs2)cc1	-28%	14%	3%[57.1 µM]	-39%	22µM*
Cc1cn2c(=O)c(S(=O)(=O)Nc3ccc(OC(F)(F)F)cc3)c(C)nc2s1	-11%	40%	-8%	nt	-25%[59 µM]
COC(=O)c1ccccc1NC(=O)c1nn(C)c2c1COc1ccccc1-2	?	43%	-5%	nt	-34%[59 µM]
CS(=O)(=O)Nc1cccc(C2=NN(S(=O)(=O)c3ccc(F)cc3)C(c3cccs3)C2)c1 (stereo not given)	-5%	-5%	79µM*	4%	-18%[59 µM]
CC1CCN(CCCCOc2ccc([N+](=O)[O-])cc2)CC1	-33%	5%	79µM*	-10%	11µM*
CN1CCSc2ccc(C(=O)NCc3ccccc3F)cc21	9%	-13%	-20%	-29%	11µM*
Cc1cc(Nc2ccc(Br)c(C)c2)n2nc(-c3ccco3)nc2n1	-6%	19%	-23%	nt	-10%[59 µM]
CCOc1ccccc1NC(=O)CCNS(=O)(=O)c1ccc(NC(C)=O)cc1	4%	38%	3%	13%	19%
O=C(CSc1nnc(CNc2ccc(F)cc2)n1Cc1ccco1)NC1CC1	-23%	43%	-8%	56µM*	?
CCOc1cc(N2CCOCC2)c(OCC)cc1NC(=O)Cc1cccc(OC)c1	?	-17%	?	9%	50µM*
Cc1cc(C(=O)C(C)Sc2cccc[n+]2[O-])c(C)n1-c1ccc(Cl)cc1 (stereo not given)	-37%	-14%	-33%	-4%	40µM*
O=C(/C=C/c1cccc(OCc2ccccc2)c1)c1cccnc1	-10%	35%	-27%	50µM*	?
Cc1ccc2ccc(C(Nc3cccc(C(F)(F)F)c3)c3cccnc3)c(O)c2n1 (stereo not given)	-25%	5%	?	14%	10µM*
Cc1ccc(S(=O)(=O)NNC(=O)c2ccc(F)cc2)cc1	-9%	18%	-3%	4%	nt
CN(C)c1ccc(CN(CC2CCCO2)C(=O)COc2ccccc2Cl)cc1 (stereo not given)	40µM*	?	45µM*	nt	13µM*
CCOc1ccc(C(=O)Nc2ccc(C(=O)N3CCOCC3)cc2)c(OCC)c1	-13%	9%	-18%	12%	0%
CCCC(C)C(=O)Nc1ccc(S(=O)(=O)N2CCCC2)cc1 (stereo not given)	10%	21%	1%	3%	71µM*
CSCCC(NC(=O)c1ccccc1Cl)C(=O)N1CCN(C(c2ccccc2)c2ccccc2)CC1 (stereo not given)	-26%	13%	-33%	11%	nt
CN1CCc2nc3sc(C(=O)c4ccc(F)cc4)c(N)c3cc2C1	-36%	7%	?	nt	?
Cn1c(COc2ccc(Br)cc2)nnc1SC1CCc2ccccc2C1=O (stereo not given)	?	14%	?	50µM*	?

Assay outcomes deposited in PubChem BioAssay by National Center for Advancing Translational Sciences (NCATS).
